Laboratory results as given in ChEMBL document CHEMBL3433997, “St. Jude Leishmania screening dataset” (2016).

Experiments:
Assay type in all cases: functional
[1] = target: Solute carrier family 2, facilitated glucose transporter member 1 (Homo sapiens) (UniProt P11166); assay: ST_JUDE_LEISH: Cytotoxicity at 2uM final concentration against transgenic Leishmania Mexicana promastigotes LmGLUT1 that are glucose transport deficient and complemented with the human glucose transporter GLUT1. Activity is measured by DNA content using SYBR green in vitro
[2] = target: Hexose transporter 1 (Plasmodium falciparum) (UniProt O97467); assay: ST_JUDE_LEISH: Cytotoxicity at 2uM final concentration against transgenic Leishmania Mexicana promastigotes LmPfHT that are glucose transport deficient and complemented with the Plasmodium falciparum hexose transporter. Activity is measured by DNA content using SYBR green in vitro
[3] = target: Glucose transporter (Leishmania mexicana) (UniProt O61059); assay: ST_JUDE_LEISH: Cytotoxicity at 2uM final concentration against transgenic Leishmania Mexicana promastigotes LmGT2 that are glucose transport deficient and complemented with the L. Mexicana glucose transporter 2. Activity is measured by DNA content using SYBR green in vitro

Solute carrier family 2, facilitated glucose transporter member 1 (Homo sapiens), sequence (P11166 whole entry): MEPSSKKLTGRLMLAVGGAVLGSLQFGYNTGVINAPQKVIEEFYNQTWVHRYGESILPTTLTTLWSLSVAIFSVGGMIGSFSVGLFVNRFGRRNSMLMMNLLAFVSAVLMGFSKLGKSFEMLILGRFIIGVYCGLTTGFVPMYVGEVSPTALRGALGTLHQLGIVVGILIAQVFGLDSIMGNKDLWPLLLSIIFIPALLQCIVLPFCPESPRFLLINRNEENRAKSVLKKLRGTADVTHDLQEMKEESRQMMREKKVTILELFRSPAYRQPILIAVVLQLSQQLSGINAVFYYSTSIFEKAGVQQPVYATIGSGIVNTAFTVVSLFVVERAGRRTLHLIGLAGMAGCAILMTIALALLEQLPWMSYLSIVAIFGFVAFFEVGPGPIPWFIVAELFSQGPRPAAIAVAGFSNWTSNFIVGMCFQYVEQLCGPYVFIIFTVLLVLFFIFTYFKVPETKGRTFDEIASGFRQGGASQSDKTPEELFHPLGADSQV

Structure (SMILES)	inhibition [1] [%]	inhibition [2] [%]	inhibition [3] [%]
CCCNCc1ccc(-c2ccc(CN(CCOC)C(=O)c3ccc([N+](=O)[O-])c(C)c3)cc2)nc1	3.77	1.8	1.19
NC(=O)c1ccc(-c2ccc3ccnc(N)c3c2)cc1	7.25	6.12	4.88
Cc1cccc2nc(-c3ccc(-c4ccc(NC(=O)NC5CC5c5ccccc5)cc4)cc3)[nH]c12 (stereo not given)	0.9	-1.52	4.78
COc1ccc2nccc([C@@H](O)CN3CCC(NC(=O)/C=C/c4cccc(NC(C)=O)c4)CC3)c2c1	3.71	3.46	4.66
CCC(C)(C)C1CCc2[nH]c3ccccc3c(=O)c2C1 (stereo not given)	9.6	26.9	6.59
c1ccc2cc3c(Nc4ccc(N5CCCCCC5)cc4)ccnc3cc2c1	0.03	0.23	0.24
C=Cc1cc(NC(=O)N2CCc3cc(OC)c(C(F)(F)F)cc32)cc(-c2cccnc2)c1	4.52	-1.84	-1.09
C[C@@H]1CN(C(c2cccc(O)c2)c2cccc(C(=O)N(C)c3cccc(F)c3)c2)[C@@H](C)CN1C(c1cccc(O)c1)c1cccc(C(=O)N(C)c2cccc(F)c2)c1 (stereo not given in full)	3.79	2.73	2.45
CN1CCC(OC(=O)c2cc3cc(-c4ccccc4)ccc3n2S(=O)(=O)c2ccccc2)CC1	1.64	0.71	3.61
CCC(C)NS(=O)(=O)c1ccc2nc(Nc3ccc(C)cc3)n([C@H](C)C(C)(C)C)c2c1 (stereo not given in full)	2.68	0.25	-0.82
CCCC1N=C(N)N=C(N)N1c1ccccc1 (stereo not given)	2.1	-1.28	0.53
Oc1ccc(CCNc2nc(NCCOc3cccc4ccccc34)nc(N3CCNCC3)n2)cc1	3.36	0.4	2.56
c1ccc(COc2ccc(Nc3ncnc4ccc(-c5ccc(CN6CCSCC6)o5)cc34)cc2)cc1	10.9	7.33	7.66
Cc1cc(N[C@@H](CC(C)C)C(=O)NCCc2ccccc2)nc(NCCc2cccs2)n1	5	7.09	5.46
CC(C)(C)c1ccc(CN2CCC(NC(=O)c3ccc(-c4ccccc4F)s3)CC2)cc1	0.69	-2.65	-2.5
COc1cccc(C(=O)NCCc2cccc(Cl)c2)c1Oc1ccccc1	1.18	2.48	1.65
CCCCCN1CCCC(NS(=O)(=O)c2cccc(C(=O)Nc3cccc(C(F)(F)F)c3)c2)C1 (stereo not given)	-0.69	-0.64	-2.02
COc1ccc(O)cc1Cc1cnc2nc(N)nc(N)c2c1C	-0.06	1.16	0.83
Cc1cccc2nc(-c3ccc(-c4cccc(NC(=O)C(C)CN(C)C)c4)s3)[nH]c12 (stereo not given)	-0.15	1.85	0.27
CCCc1ccc(NC(=O)c2cccc(CN3CCCN(Cc4cccc(O)c4)CC3)c2)cc1	-0.09	2.34	0.71
COc1ccc2c(NN=Cc3ccc(Cl)cc3)ccnc2c1	3.12	2.42	4.63
O=C(Nc1ccncc1)c1cc(C(=O)Nc2ccncc2)cc([N+](=O)[O-])c1	-0.17	-3.19	-0.41
COc1cc(F)c2ncc(Cl)c(CCN3CCC(NCc4ccc5c(c4)NC(=O)CO5)CC3)c2c1	7.29	7.51	2.39
COc1ccccc1C1CCN(C2CCC(NC(=O)/C=C/c3cc(F)cc(F)c3)CC2)CC1 (stereo not given)	-1.84	-1.17	-2.6

Structure (SMILES)	inhibition [1] [%]	inhibition [2] [%]	inhibition [3] [%]
CN(C)CCN(C)Cc1nc(-c2ccc3c(Nc4ccc(Oc5ccccc5)cc4)ccnc3c2)cs1	2.99	3.38	2.65
Cn1c(NC2CCN(CC3CCN(C(=O)/C=C/c4ccc(Cl)c(Cl)c4)CC3)CC2)nc2ccccc21	49.9	13.8	81.9
Cc1cnc(NCCc2ccc(F)cc2)nc1NCCC(=O)Nc1ccccc1	4.88	4.76	2.38
O=S(=O)(c1cccc(Cl)c1F)N(CCC(O)(C(F)(F)F)C(F)(F)F)Cc1cccc(O)c1	5.8	-1.78	-0.05
O=C(NCCN1CCCC1)c1cccc(Nc2nccc(Nc3ccc(Oc4ccccc4)cc3)n2)c1	2.86	3.85	2.53
O=C(NC1CC1)c1ccc(N2CCC(COc3cccc(F)c3)CC2)nc1	5.26	4.16	6.94
Cc1cc(CNCCCCCCCNCc2ccc(-c3ccccc3)cc2)ccc1O	0.67	1.76	1.05
CCc1cn2c3c(cc(C(=O)N[C@@H](Cc4ccccc4)[C@H](O)CNCCOC)cc13)N(C)S(=O)(=O)CC2	5.11	2.43	3.91
C=CCOc1ccc(CNC2CCN(Cc3ccccc3)CC2)cc1Br	2.99	4.16	0.3
CCCCN(C(=O)c1ccccc1Cl)c1nnc(-c2ccccc2C)s1	-1.28	0.39	0.03
COc1ccccc1NC(=O)Nc1ccc(-c2cccc(-c3nc4ccccc4[nH]3)c2)cc1	3	2	3.27
O=C(Cn1c(CCc2cccc(F)c2F)cc(=O)c2ccccc21)N(Cc1ccc(-c2ccc(C(F)(F)F)cc2)cc1)C1CCN(CCO)CC1	4.1	3.74	4.47
Cc1nc(C)c(-c2ccc(Oc3ccc(OC(F)(F)F)cc3)cc2)c(OC(=O)c2ccc(CN(C)C)cc2)c1Cl	10.9	8.12	8.96
COc1ccc(-c2cccc(NC(=O)c3ccc(C#N)cc3)c2)cc1CN1CCCC1	11.3	11.1	2.91
Clc1cnc2ccc3c(c2c1CCN1CCC(NCc2cc4c(cn2)OCCO4)CC1)OCCO3	27.3	42.2	14.9
Fc1ccc2[nH]c3c(NCCCN4CCOCC4)ncnc3c2c1	1.79	0.7	-0.69
CC(C)(C)c1ccc(NC(=O)c2cccc(CN3CCCN(Cc4cccc(Cl)c4)CC3)c2)cc1	5.32	4.37	2.14
CCCCN1Cc2c(n(CC(=O)Nc3ccccc3)c3cc(-c4ccccc4)nn3c2=O)C1=O	1.25	1.92	1.8
CO/C(=C\C=C\c1cc2cc(Cl)c(Cl)cc2[nH]1)C(=O)NCCCN1CCN(c2cccc(CCCO)c2)CC1	6	5.32	5.89
CC(C)C[C@@H](C(=O)N[C@H](C(=O)Nc1nccs1)C(C)(C)C)[C@H](CCC(F)(F)F)N(O)C=O	4.27	6.41	4.07
c1ccc(Oc2ccc(Nc3ccnc4cc(-c5ccc(CNCCN6CCOCC6)o5)ccc34)cc2)nc1	2.93	2.52	2.3
Cc1nnc2c(NC(=O)/C=C/c3ccc(OC(F)(F)F)cc3)cc3cc(Cl)ccc3n12	0.28	0.28	0.55
O=C(/C=C/c1ccc(-c2ccccc2)cc1)NCCCCCN1CCC(c2c[nH]c3ccccc23)CC1	0.3	4.35	-1.76
Cc1noc(C)c1-c1ccc2c(Nc3ccc([N+](=O)[O-])cc3)c(C(N)=O)cnc2c1	-0.67	-0.09	-0.76

Structure (SMILES)	inhibition [1] [%]	inhibition [2] [%]	inhibition [3] [%]
COc1ccc(CNC(=O)c2cnc3c(O)cccc3c2Nc2cccc(NC(=O)c3ccc(Cl)c(Cl)c3)c2)cc1	74.7	78.8	76.6
S=C(Nc1cccc(Cl)c1)NC1CCN(c2ccnc3cc(Cl)ccc23)C1 (stereo not given)	13.2	9.65	9.07
CC(=O)C1=NN(c2ccc(C)cc2)C(c2cccs2)N1c1ccccc1 (stereo not given)	2.5	2.74	2.11
O=C(c1ccco1)c1cn(CCOc2ccccc2)c2ccccc12	1.36	1.5	-0.07
CC(C)C[C@H](NC(=O)c1ccc(OCCN2CCOCC2)cc1)C(=O)N[C@H](/C=N/N1CCNC1=O)CCc1ccccc1	6.57	6.05	4.07
CCOC(=O)c1ccc(NC(=O)N[C@@H](Cc2ccc(O)cc2)C(=O)NC2CCN(Cc3ccc4c(c3)OCO4)CC2)cc1	0.57	2.47	0.58
CCn1ncc2c(N3CCCC3=O)cc(C(=O)N[C@@H](Cc3ccccc3)[C@H](O)CNC(C)(C)c3cccc(OC)c3)cc21	2.35	-0.95	0.04
CCN(CC)CCCCOc1ccc2c(c1)C(=O)c1cc(OCCCCN(CC)CC)ccc1-2	10.2	4.61	0.2
Cc1cc(N2Cc3ccccc3C2)nc(Nc2ccc(S(=O)(=O)N3CCOCC3)cc2)n1	1.54	2	1.21
O=C(Nc1cccc(OC2CCN(Cc3ccc(F)cc3)CC2)c1)c1ccc(C(F)(F)F)cc1	0.28	0.67	0.79
Fc1ccccc1C=NN=c1cc[nH]c2ccc(C(F)(F)F)cc12	3.03	3.13	2.13
Cc1ccccc1CNc1noc(-c2c(-c3ccccc3)noc2C)n1	-2.97	2.16	6.28
COc1ccc2ncc(F)c(CCN3CC(O)C(CNCc4ccc5c(n4)NC(=O)CS5)C3)c2c1 (stereo not given)	1.08	1.93	2.84
CCc1nc2c(cnn2CC)c(NC2CCOCC2)c1CNC(=O)c1ccoc1C	6.4	6.38	2.97
O=C(Nc1cccc(CN2CCCN(CC3CC3)CC2)c1)c1ccc(-c2ccccc2)cc1	3.62	4.69	-0.4
O=C(NCCCCN1CCCC2c3cccc(O)c3CCC21)c1ccc(-c2ccccc2)cc1 (stereo not given)	0.9	-0.26	-0.23
C=Cc1ccc(-c2c(C)[nH]c(C)c(Br)c2=O)cc1	0.56	1.38	-0.92
CS(=O)(=O)c1ccc(Nc2ncc(-c3ccc(S(C)(=O)=O)cc3)c(OCC(F)(F)F)n2)cc1	4.36	0.18	3.17
COc1cccc(Nc2nc(C)cc(NC3CCN(Cc4ccccc4)CC3)n2)c1	5.81	3.9	0.8
OCc1ccc2nc3c(cc2c1)-c1cccc2cccc-3c12	3.6	1.82	2.11
CCNc1cc(C(=O)NC(Cc2ccccc2)C(O)CNC2CCSCC2)cc(N2CCCC2=O)c1 (stereo not given)	3.69	3.13	4
O=C(COc1cccc([N+](=O)[O-])c1)Nc1ccc(-c2nc3ccccc3[nH]2)cc1	1.62	2.12	-1.82
